Screens: PubChem, several laboratories
KCC2 mod – modulators of human KCC2 chloride dependent transport | Q9H2X9 | KCC2 cells, thallium flux FluoZin-2 fluorescence | B-score of Tl+ flux slope (higher = more flux/activation; lower = inhibition) at 10 µM | 190,000 compounds, 2.2% hits;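 active means thallium flux slope and its plate-corrected score both differing from the plate sample mean at a set confidence after two filtering rounds, in either direction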;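 further: slope of fluorescence scaled to starting intensity during 10 to 20 s after thallium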
Target sequence (Q9H2X9 whole entry, looked up): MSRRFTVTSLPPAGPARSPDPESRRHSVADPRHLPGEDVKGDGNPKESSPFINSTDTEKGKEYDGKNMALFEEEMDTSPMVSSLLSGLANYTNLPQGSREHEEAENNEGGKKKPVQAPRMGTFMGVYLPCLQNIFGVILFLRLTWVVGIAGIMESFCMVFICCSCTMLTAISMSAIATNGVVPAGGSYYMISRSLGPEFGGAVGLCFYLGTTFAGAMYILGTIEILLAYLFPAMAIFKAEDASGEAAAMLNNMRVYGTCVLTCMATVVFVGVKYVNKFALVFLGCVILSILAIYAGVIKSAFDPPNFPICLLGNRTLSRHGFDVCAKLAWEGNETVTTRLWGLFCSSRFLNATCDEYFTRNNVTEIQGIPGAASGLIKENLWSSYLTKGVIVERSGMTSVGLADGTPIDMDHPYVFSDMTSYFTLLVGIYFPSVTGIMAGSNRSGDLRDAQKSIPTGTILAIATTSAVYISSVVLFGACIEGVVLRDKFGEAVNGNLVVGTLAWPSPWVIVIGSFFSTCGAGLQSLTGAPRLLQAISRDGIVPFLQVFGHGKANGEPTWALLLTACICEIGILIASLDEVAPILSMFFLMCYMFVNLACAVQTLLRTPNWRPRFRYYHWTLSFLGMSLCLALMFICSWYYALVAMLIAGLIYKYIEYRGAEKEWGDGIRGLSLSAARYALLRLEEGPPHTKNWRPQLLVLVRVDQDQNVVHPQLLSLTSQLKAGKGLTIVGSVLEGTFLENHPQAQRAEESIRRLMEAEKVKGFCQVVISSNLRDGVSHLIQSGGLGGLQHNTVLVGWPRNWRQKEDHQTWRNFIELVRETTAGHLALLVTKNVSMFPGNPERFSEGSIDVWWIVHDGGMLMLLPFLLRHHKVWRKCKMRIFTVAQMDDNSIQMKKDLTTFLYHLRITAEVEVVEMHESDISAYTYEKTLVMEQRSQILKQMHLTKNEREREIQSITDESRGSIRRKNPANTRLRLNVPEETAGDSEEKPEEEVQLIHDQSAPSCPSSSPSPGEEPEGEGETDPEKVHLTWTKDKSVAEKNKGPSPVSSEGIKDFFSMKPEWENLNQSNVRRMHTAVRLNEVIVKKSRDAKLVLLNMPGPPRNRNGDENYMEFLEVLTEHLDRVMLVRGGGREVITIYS
Efflux pump mplx – antifungal efflux pump inhibition, Nile Red retention. 330,000 compounds, 0.44% hits. S. cerevisiae Candida pump triplex. inhibition, % at 10 µM;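 active means plate passing quality check with inhibition over a set limit, or well fluorescence over plate mean plus 4 SD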;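 further: Nile Red retained in pooled yeast measured as flow cytometry median fluorescence; higher means more Nile Red kept so more efflux inhibition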
PHOSPHO1 inh – blocks human PHOSPHO1 phosphatase activity | Q8TCT1 | recombinant PHOSPHO1, absorbance phosphatase assay | inhibition, % at 13.3 µM | 290,000 compounds, 1.1% hits | AID 1565; in the data active means inhibition above about 60%
Cardio protect – modulators protecting cardiomyocytes from myocardial damage; 360,000 compounds, 0.63% hits; AID 588492; H9c2 cardiomyocytes, H2O2 injury protection, ATPLite, 2 h; protection from H2O2 cell death, % at 20 µM;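 active means compounds giving at least 50% protection of heart cells from peroxide-induced death in the single-dose screen, raw or plate-pattern-corrected value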
Calb FLC – affects C. albicans growth with fluconazole. AID 1979. growth inhibition, % (concentration not given with the values). 300,000 compounds, 0.57% hits. C. albicans CaCi-2 (fluconazole-resistant clinical isolate) + fluconazole, Alamar Blue growth, 48 h;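 active means growth inhibition above about 58% in most replicates, limit read from the data, passing the limit was not always enough; inconclusive means exactly half the replicates above a set limit; inactive means most replicates below a set limit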;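 further: all wells also contain fluconazole at 8 µg/ml as a sub-toxic cotreatment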
KCC2 secondary – KCC2 (human) modulation, secondary assay; shares compounds with KCC2 mod; HEK293-KCC2, thallium flux, FluoZin2 fluorescence; hits give high values; normalised thallium flux (F/F0 slope) at 10 µM; 3,700 compounds, 15% hits;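 active means thallium flux slope above the same plate's solvent-only control mean plus 3 SD; inconclusive means the two replicate wells disagree; inactive means no significant difference from solvent-only control wells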
KCC2 bumet counter – bumetanide-insensitive thallium flux in KCC2 cells with ouabain, counter-screen; shares compounds with KCC2 mod; HEK293-KCC2 + bumetanide/ouabain, thallium flux FluoZin2; hits give high values; normalized thallium flux at 10 µM; 3,700 compounds, 49% hits; AID 1714;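 active means thallium entry rate above the same plate's blocked-transporter control wells by more than 3 SD; inconclusive means the two repeat wells disagree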;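 further: raw slope of fluorescence over initial fluorescence between 10 and 20 s after thallium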
KCC2 secondary2 – confirmation of human KCC2 transport modulators. shares compounds with KCC2 mod. HEK293-KCC2, thallium flux FluoZin2 fluorescence; actives lie on both sides; F/F0 rise rate, 10–20 s post-thallium. normalized thallium flux at 10 µM. 3,700 compounds, 23% hits;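 active means thallium flux slope more than 3 SD above or below the plate's solvent-only control mean, mostly below; inconclusive means the two repeat wells disagreed; inactive means no significant shift from solvent-only controls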
HEK293 Tl flux – parental HEK flux effect, counter-screen. shares compounds with KCC2 mod. HEK293 parental cells, thallium flux FluoZin2, ouabain; baseline-ratio fluorescence slope, 10–20 s after thallium. thallium flux rate (normalised fluorescence) at 10 µM. 3,700 compounds, 46% hits;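 active means thallium flux rate significantly above the same plate's solvent-only control wells, beyond their mean plus 3 SD; inconclusive means the two replicate wells gave conflicting results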
KCC2 retest ouab – confirmation of human KCC2 modulators with ouabain. 3,700 compounds, 48% hits. shares compounds with KCC2 mod. HEK293-KCC2, thallium flux FluoZin2 fluorescence; bidirectional: low = inhibitor, high = activator. raw Tl+ flux slope (below DMSO = inhibition, above = activation) at 10 µM;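 active means thallium flux slope beyond 3 SD from same-plate DMSO control mean in most replicates, usually higher, sometimes lower; inconclusive means repeat tests gave conflicting results; inactive means no significant difference from controls in most replicates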;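 further: slope of initial-normalized fluorescence between seconds 10 and 20 after thallium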
HEK293 Tl flux2 – parental HEK flux effect, counter-screen 2. shares compounds with KCC2 mod. HEK293 parental, thallium flux FluoZin-2 fluorescence slope. thallium flux slope at 10 µM. 3,700 compounds, 33% hits;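 active means thallium flux slope above the same plate's solvent-control mean plus 3 SD in both duplicate wells; inconclusive means duplicate wells that disagreed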;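 further: run without ouabain in cells lacking the KCC2 cotransporter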
Numbers stand for hits. This is a sample that favours compounds with a hit; in the whole collection about 3.3% have one here.

Results for COc1cccc([C@@H]2Oc3ccc(OC)cc3C(=O)[C@H]2OC(=O)NCc2ccc3c(c2)OCO3)c1 ?
KCC2 mod: 42; Efflux pump mplx: inactive; PHOSPHO1 inh: inactive; Calb FLC: inactive; KCC2 secondary: inactive; KCC2 bumet counter: 0.058; KCC2 secondary2: 0.064; HEK293 Tl flux: 0.068; KCC2 retest ouab: 0.055; HEK293 Tl flux2: 0.051

How did COCCN(CCOC)C(=O)c1ccc(SCc2ccc(C)cc2)c([N+](=O)[O-])c1 do in these assays?
KCC2 mod: -4.4; Efflux pump mplx: inactive; PHOSPHO1 inh: inactive; Cardio protect: inactive; Calb FLC: inactive; KCC2 secondary: inactive; KCC2 bumet counter: inactive; KCC2 secondary2: inactive; HEK293 Tl flux: inactive; KCC2 retest ouab: 0.015; HEK293 Tl flux2: inactive

Results for O=[N+]([O-])c1cc(Br)c(O)c(/C=N/Nc2nnnn2-c2cccc3ccccc23)c1 ?
KCC2 mod: -3.2; Efflux pump mplx: inactive; PHOSPHO1 inh: inactive; Cardio protect: inactive; Calb FLC: inactive; KCC2 secondary: inactive; KCC2 bumet counter: inactive; KCC2 secondary2: inconclusive; HEK293 Tl flux: inconclusive; KCC2 retest ouab: inconclusive; HEK293 Tl flux2: inactive

Results for Cc1cc(/C=C(\C#N)C(=O)NCCc2c[nH]c3ccccc23)c(C)n1C ?
KCC2 mod: inactive; Efflux pump mplx: inactive; PHOSPHO1 inh: inactive; Cardio protect: inactive

What do the screens show for `COc1cc(OC)cc(C(=O)NC(=S)NNC(=O)[C@H]2C[C@@H]2c2ccccc2)c1`?
KCC2 mod: 58.7; Efflux pump mplx: inactive; PHOSPHO1 inh: inactive; Cardio protect: inactive; Calb FLC: inactive; KCC2 secondary: 0.0234; KCC2 bumet counter: 0.0778; KCC2 secondary2: 0.0426; HEK293 Tl flux: 0.0326; KCC2 retest ouab: 0.0591; HEK293 Tl flux2: 0.0162

Results for Cn1c(N)c(N=O)c(=O)n(C)c1=S ?
Cardio protect: inactive

Results for CCc1nc2sc3c(O)cc(=O)[nH]c3c2cc1C ?
KCC2 mod: inactive; Efflux pump mplx: inactive; PHOSPHO1 inh: inactive; Cardio protect: inactive; Calb FLC: inactive

How did Cc1ccccc1C(=O)Nc1nnc(-c2ccc(F)cc2)o1 do in these assays?
KCC2 mod: 7.3; Efflux pump mplx: inactive; PHOSPHO1 inh: inactive; Cardio protect: inactive; Calb FLC: 89; KCC2 secondary: 0.013; KCC2 bumet counter: 0.024; KCC2 secondary2: inactive; HEK293 Tl flux: 0.016; KCC2 retest ouab: inactive; HEK293 Tl flux2: inconclusive

What do the screens show for `CN(Cc1ccccc1)c1nc(N)nc(Cl)c1C=O`?
KCC2 mod: -5; Efflux pump mplx: inactive; PHOSPHO1 inh: inactive; Cardio protect: inactive; Calb FLC: inactive; KCC2 secondary: inactive; KCC2 bumet counter: inactive; KCC2 secondary2: inactive; HEK293 Tl flux: inactive; KCC2 retest ouab: 0.012; HEK293 Tl flux2: inactive

How did COc1ccc(CCN(C)C(=O)CSc2nnnn2C)cc1OC do in these assays?
KCC2 mod: inactive; Efflux pump mplx: inactive; PHOSPHO1 inh: inactive; Cardio protect: inactive; Calb FLC: inactive

Results for Cc1ccnc(NC(=O)c2ccc(C(=O)c3ccccc3)cc2)c1 ?
Efflux pump mplx: inactive; Cardio protect: inactive; Calb FLC: inactive

Results for COc1ccc(CNC(=O)CCCC(=O)n2nc(C)c3ccccc32)cc1 ?
Efflux pump mplx: inactive; PHOSPHO1 inh: inactive; Cardio protect: inactive; Calb FLC: inactive
